# Legend:
# Assay in all cases: fluorescence anisotropy; 10 mM Tris-HEPES pH 7.5, 8% Ficoll, 0.05% NP-40, 135 mM KCl, 15 mM NaCl, 1 mM DTT, 0.1 mg/mL BSA; 2 nM DNA or 3 nM RNA; low values mean tight binding
# Settings in all cases: protein: recombinant; tags: N-terminal His6 and thrombin site, not removed; label: 3' fluorescein; hairpin; structured_RNA
# [1] = target: Sox2-HMG (His6 retained) E78A (Homo sapiens, UniProt P48431 38-121, E78A)
# Method in brief: (§1)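 Sox2-HMG domains carrying alanine substitutions were generated by site-directed mutagenesis and purified on Ni-NTA with the His6 tag left in place. Each protein was titrated for at least 1 h in Tris-HEPES pH 7.5 binding buffer against fluorescein-labeled DNA at 2 nM or fluorescein-labeled RNA at 3 nM, and polarization was measured on a CLARIOstar from triplicate titrations, each read three times. Kaleidagraph was used to fit dissociation constants, which are given as the mutant-to-wild-type ratio.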
# [2] = target: Sox2-HMG (His6 retained) S72A (Homo sapiens, UniProt P48431 38-121, S72A)
# Method in brief: as §1
# [3] = target: Sox2-HMG (His6 retained) E104A (Homo sapiens, UniProt P48431 38-121, E104A)
# Method in brief: as §1
# [4] = target: Sox2-HMG (His6 retained) K58A (Homo sapiens, UniProt P48431 38-121, K58A)
# Method in brief: as §1
# [5] = target: Sox2-HMG (His6 retained) H67A (Homo sapiens, UniProt P48431 38-121, H67A)
# Method in brief: as §1
# [6] = target: Sox2-HMG (His6 retained) K42A (Homo sapiens, UniProt P48431 38-121, K42A)
# Method in brief: as §1
# [7] = target: Sox2-HMG (His6 retained) M45A (Homo sapiens, UniProt P48431 38-121, M45A)
# Method in brief: as §1
# [8] = target: Sox2-HMG (His6 retained) N63A (Homo sapiens, UniProt P48431 38-121, N63A)
# Method in brief: as §1
# [9] = target: Sox2-HMG (His6 retained) K115A (Homo sapiens, UniProt P48431 38-121, K115A)
# Method in brief: as §1
# [10] = target: Sox2-HMG (His6 retained) E70A (Homo sapiens, UniProt P48431 38-121, E70A)
# Method in brief: as §1
# [11] = target: Sox2-HMG (His6 retained) K87A (Homo sapiens, UniProt P48431 38-121, K87A)
# Method in brief: as §1
# [12] = target: Sox2-HMG (His6 retained) W79A (Homo sapiens, UniProt P48431 38-121, W79A)
# Method in brief: as §1
# [13] = target: Sox2-HMG (His6 retained) E62A (Homo sapiens, UniProt P48431 38-121, E62A)
# Method in brief: as §1
# [14] = target: Sox2-HMG (His6 retained) R114A (Homo sapiens, UniProt P48431 38-121, R114A)
# Method in brief: as §1
# [15] = target: Sox2-HMG (His6 retained) S69A (Homo sapiens, UniProt P48431 38-121, S69A)
# Method in brief: as §1
# [16] = target: Sox2-HMG (His6 retained) R96A (Homo sapiens, UniProt P48431 38-121, R96A)
# Method in brief: as §1
# [17] = target: Sox2-HMG (His6 retained) R40A (Homo sapiens, UniProt P48431 38-121, R40A)
# Method in brief: as §1
# [18] = target: Sox2-HMG (His6 retained) W51A (Homo sapiens, UniProt P48431 38-121, W51A)
# Method in brief: as §1
# [19] = target: Sox2-HMG (His6 retained) S83A (Homo sapiens, UniProt P48431 38-121, S83A)
# Method in brief: as §1
# [20] = target: Sox2-HMG (His6 retained) R111A (Homo sapiens, UniProt P48431 38-121, R111A)
# Method in brief: as §1
# [21] = target: Sox2-HMG (His6 retained) E84A (Homo sapiens, UniProt P48431 38-121, E84A)
# Method in brief: as §1
# [22] = target: Sox2-HMG (His6 retained) K95A (Homo sapiens, UniProt P48431 38-121, K95A)
# Method in brief: as §1
# [23] = target: Sox2-HMG (His6 retained) F48A (Homo sapiens, UniProt P48431 38-121, F48A)
# Method in brief: as §1
# [24] = target: Sox2-HMG (His6 retained) R74A (Homo sapiens, UniProt P48431 38-121, R74A)
# Method in brief: as §1
# [25] = target: Sox2-HMG (His6 retained) Q61A (Homo sapiens, UniProt P48431 38-121, Q61A)
# Method in brief: as §1
# [26] = target: Sox2-HMG (His6 retained) R88A (Homo sapiens, UniProt P48431 38-121, R88A)
# Method in brief: as §1
# [27] = target: Sox2-HMG (His6 retained) K73A (Homo sapiens, UniProt P48431 38-121, K73A)
# Method in brief: as §1
# [28] = target: Sox2-HMG (His6 retained) E86A (Homo sapiens, UniProt P48431 38-121, E86A)
# Method in brief: as §1
# [29] = target: Sox2-HMG (His6 retained) R53A (Homo sapiens, UniProt P48431 38-121, R53A)
# Method in brief: as §1
# [30] = target: Sox2-HMG (His6 retained) R113A (Homo sapiens, UniProt P48431 38-121, R113A)
# Method in brief: as §1
# [31] = target: Sox2-HMG (His6 retained) T85A (Homo sapiens, UniProt P48431 38-121, T85A)
# Method in brief: as §1
# [32] = target: Sox2-HMG (His6 retained) M49A (Homo sapiens, UniProt P48431 38-121, M49A)
# Method in brief: as §1
# [33] = target: Sox2-HMG (His6 retained) R56A (Homo sapiens, UniProt P48431 38-121, R56A)
# Method in brief: as §1
# [34] = target: Sox2-HMG (His6 retained) K80A (Homo sapiens, UniProt P48431 38-121, K80A)
# Method in brief: as §1
# [35] = target: Sox2-HMG (His6 retained) Y110A (Homo sapiens, UniProt P48431 38-121, Y110A)
# Method in brief: as §1
# [36] = target: Sox2-HMG (His6 retained) K103A (Homo sapiens, UniProt P48431 38-121, K103A)
# Method in brief: as §1
# [37] = target: Sox2-HMG (His6 retained) K109A (Homo sapiens, UniProt P48431 38-121, K109A)
# Method in brief: as §1
# [38] = target: Sox2-HMG (His6 retained) R43A (Homo sapiens, UniProt P48431 38-121, R43A)
# Method in brief: as §1
# [39] = target: Sox2-HMG (His6 retained) R57A (Homo sapiens, UniProt P48431 38-121, R57A)
# Method in brief: as §1
# [40] = target: Sox2-HMG (His6 retained) R98A (Homo sapiens, UniProt P48431 38-121, R98A)
# Method in brief: as §1
# [41] = target: Sox2-HMG (His6 retained) N68A (Homo sapiens, UniProt P48431 38-121, N68A)
# Method in brief: as §1
# [42] = target: Sox2-HMG (His6 retained) P112A (Homo sapiens, UniProt P48431 38-121, P112A)
# Method in brief: as §1
# [43] = target: Sox2-HMG (His6 retained) N46A (Homo sapiens, UniProt P48431 38-121, N46A)
# Method in brief: as §1
# [44] = target: Sox2-HMG (His6 retained) K65A (Homo sapiens, UniProt P48431 38-121, K65A)
# Method in brief: as §1
# [45] = target: Sox2-HMG (His6 retained) H101A (Homo sapiens, UniProt P48431 38-121, H101A)
# Method in brief: as §1
# [46] = target: Sox2-HMG (His6 retained) P64A (Homo sapiens, UniProt P48431 38-121, P64A)
# Method in brief: as §1
# [47] = target: Sox2-HMG (His6 retained) M66A (Homo sapiens, UniProt P48431 38-121, M66A)
# Method in brief: as §1
# [48] = target: Sox2-HMG (His6 retained) H105A (Homo sapiens, UniProt P48431 38-121, H105A)
# Method in brief: as §1
# Sox2-HMG (His6 retained) R57A, sequence (P48431 other isoform, or with tags, fused parts or gaps R57A | R57A R57A): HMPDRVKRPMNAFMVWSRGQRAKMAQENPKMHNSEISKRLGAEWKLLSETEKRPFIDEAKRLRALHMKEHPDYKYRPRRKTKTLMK
# Sox2-HMG (His6 retained) N68A, sequence (P48431 other isoform, or with tags, fused parts or gaps N68A | N68A N68A): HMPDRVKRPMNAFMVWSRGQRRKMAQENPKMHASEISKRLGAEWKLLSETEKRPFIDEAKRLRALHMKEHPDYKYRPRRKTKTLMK
# Sox2-HMG (His6 retained) H67A, sequence (P48431 other isoform, or with tags, fused parts or gaps H67A | H67A H67A): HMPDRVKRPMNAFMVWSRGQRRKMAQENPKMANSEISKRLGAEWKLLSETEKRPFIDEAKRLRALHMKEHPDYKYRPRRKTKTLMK
# Sox2-HMG (His6 retained) K103A, sequence (P48431 other isoform, or with tags, fused parts or gaps K103A | K103A K103A): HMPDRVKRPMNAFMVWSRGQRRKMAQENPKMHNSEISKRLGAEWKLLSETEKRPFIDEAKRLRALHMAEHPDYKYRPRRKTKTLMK
# Sox2-HMG (His6 retained) W51A, sequence (P48431 other isoform, or with tags, fused parts or gaps W51A | W51A W51A): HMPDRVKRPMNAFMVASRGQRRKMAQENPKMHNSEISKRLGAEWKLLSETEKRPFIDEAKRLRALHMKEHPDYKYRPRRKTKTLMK
# Sox2-HMG (His6 retained) S83A, sequence (P48431 other isoform, or with tags, fused parts or gaps S83A | S83A S83A): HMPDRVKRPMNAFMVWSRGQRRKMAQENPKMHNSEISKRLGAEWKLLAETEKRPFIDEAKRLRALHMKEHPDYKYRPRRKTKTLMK
# Sox2-HMG (His6 retained) K109A, sequence (P48431 other isoform, or with tags, fused parts or gaps K109A | K109A K109A): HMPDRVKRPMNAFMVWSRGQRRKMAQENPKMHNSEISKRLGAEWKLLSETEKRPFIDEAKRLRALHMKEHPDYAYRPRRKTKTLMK
# Sox2-HMG (His6 retained) R113A, sequence (P48431 other isoform, or with tags, fused parts or gaps R113A | R113A R113A): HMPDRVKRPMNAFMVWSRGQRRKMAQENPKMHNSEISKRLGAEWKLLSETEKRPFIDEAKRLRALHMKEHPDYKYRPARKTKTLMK
# Sox2-HMG (His6 retained) S72A, sequence (P48431 other isoform, or with tags, fused parts or gaps S72A | S72A S72A): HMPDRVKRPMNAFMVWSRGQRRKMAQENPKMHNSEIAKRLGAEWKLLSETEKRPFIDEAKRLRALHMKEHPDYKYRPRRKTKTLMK
# Sox2-HMG (His6 retained) M49A, sequence (P48431 other isoform, or with tags, fused parts or gaps M49A | M49A M49A): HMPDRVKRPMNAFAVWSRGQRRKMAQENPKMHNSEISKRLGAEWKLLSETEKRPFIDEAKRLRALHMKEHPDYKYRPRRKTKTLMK
# Sox2-HMG (His6 retained) K73A, sequence (P48431 other isoform, or with tags, fused parts or gaps K73A | K73A K73A): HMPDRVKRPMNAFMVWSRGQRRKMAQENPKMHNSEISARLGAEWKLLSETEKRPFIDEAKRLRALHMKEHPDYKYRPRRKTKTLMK
# Sox2-HMG (His6 retained) E86A, sequence (P48431 other isoform, or with tags, fused parts or gaps E86A | E86A E86A): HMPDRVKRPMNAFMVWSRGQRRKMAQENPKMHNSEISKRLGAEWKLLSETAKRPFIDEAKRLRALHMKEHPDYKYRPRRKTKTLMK
# Sox2-HMG (His6 retained) K42A, sequence (P48431 other isoform, or with tags, fused parts or gaps K42A | K42A K42A): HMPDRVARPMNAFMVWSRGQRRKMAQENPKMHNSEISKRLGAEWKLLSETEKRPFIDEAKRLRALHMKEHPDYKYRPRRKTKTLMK
# Sox2-HMG (His6 retained) M66A, sequence (P48431 other isoform, or with tags, fused parts or gaps M66A | M66A M66A): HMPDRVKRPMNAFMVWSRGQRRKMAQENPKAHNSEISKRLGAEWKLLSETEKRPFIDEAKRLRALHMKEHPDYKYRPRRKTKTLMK
# Sox2-HMG (His6 retained) P64A, sequence (P48431 other isoform, or with tags, fused parts or gaps P64A | P64A P64A): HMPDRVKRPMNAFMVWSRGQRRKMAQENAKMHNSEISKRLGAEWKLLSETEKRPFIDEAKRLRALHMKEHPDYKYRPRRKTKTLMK
# Sox2-HMG (His6 retained) M45A, sequence (P48431 other isoform, or with tags, fused parts or gaps M45A | M45A M45A): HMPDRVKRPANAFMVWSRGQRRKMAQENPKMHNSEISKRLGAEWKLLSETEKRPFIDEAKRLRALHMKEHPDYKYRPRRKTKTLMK
# Sox2-HMG (His6 retained) K58A, sequence (P48431 other isoform, or with tags, fused parts or gaps K58A | K58A K58A): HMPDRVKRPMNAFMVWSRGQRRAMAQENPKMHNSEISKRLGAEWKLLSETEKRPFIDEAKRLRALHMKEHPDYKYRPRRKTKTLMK
# Sox2-HMG (His6 retained) T85A, sequence (P48431 other isoform, or with tags, fused parts or gaps T85A | T85A T85A): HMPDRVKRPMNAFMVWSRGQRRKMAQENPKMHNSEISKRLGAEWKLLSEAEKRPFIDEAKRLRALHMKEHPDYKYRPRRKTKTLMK
# Sox2-HMG (His6 retained) E62A, sequence (P48431 other isoform, or with tags, fused parts or gaps E62A | E62A E62A): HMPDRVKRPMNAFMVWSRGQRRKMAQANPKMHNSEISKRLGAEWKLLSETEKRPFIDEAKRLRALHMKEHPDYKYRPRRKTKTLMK
# Sox2-HMG (His6 retained) S69A, sequence (P48431 other isoform, or with tags, fused parts or gaps S69A | S69A S69A): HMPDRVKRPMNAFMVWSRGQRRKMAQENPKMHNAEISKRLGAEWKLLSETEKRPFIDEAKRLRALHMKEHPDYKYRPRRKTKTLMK
# Sox2-HMG (His6 retained) K87A, sequence (P48431 other isoform, or with tags, fused parts or gaps K87A | K87A K87A): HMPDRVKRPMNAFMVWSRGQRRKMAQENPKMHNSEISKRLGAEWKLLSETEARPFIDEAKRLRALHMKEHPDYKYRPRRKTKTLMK
# Sox2-HMG (His6 retained) K65A, sequence (P48431 other isoform, or with tags, fused parts or gaps K65A | K65A K65A): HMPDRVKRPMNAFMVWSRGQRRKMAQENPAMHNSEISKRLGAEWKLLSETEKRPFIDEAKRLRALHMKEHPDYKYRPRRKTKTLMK
# Sox2-HMG (His6 retained) N63A, sequence (P48431 other isoform, or with tags, fused parts or gaps N63A | N63A N63A): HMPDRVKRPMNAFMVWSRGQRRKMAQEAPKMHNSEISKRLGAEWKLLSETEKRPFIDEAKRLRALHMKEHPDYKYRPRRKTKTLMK
# Sox2-HMG (His6 retained) R40A, sequence (P48431 other isoform, or with tags, fused parts or gaps R40A | R40A R40A): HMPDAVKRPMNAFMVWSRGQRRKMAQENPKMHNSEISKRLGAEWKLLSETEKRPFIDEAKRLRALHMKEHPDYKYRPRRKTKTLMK
# Sox2-HMG (His6 retained) R53A, sequence (P48431 other isoform, or with tags, fused parts or gaps R53A | R53A R53A): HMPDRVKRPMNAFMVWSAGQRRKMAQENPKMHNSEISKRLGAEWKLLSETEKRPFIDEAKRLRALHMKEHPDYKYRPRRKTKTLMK
# Sox2-HMG (His6 retained) Y110A, sequence (P48431 other isoform, or with tags, fused parts or gaps Y110A | Y110A Y110A): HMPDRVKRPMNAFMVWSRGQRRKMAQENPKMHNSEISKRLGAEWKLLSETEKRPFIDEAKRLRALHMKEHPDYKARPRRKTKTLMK
# Sox2-HMG (His6 retained) R74A, sequence (P48431 other isoform, or with tags, fused parts or gaps R74A | R74A R74A): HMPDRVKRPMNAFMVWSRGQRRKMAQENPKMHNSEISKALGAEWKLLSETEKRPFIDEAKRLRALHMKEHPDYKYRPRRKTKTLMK
# Sox2-HMG (His6 retained) Q61A, sequence (P48431 other isoform, or with tags, fused parts or gaps Q61A | Q61A Q61A): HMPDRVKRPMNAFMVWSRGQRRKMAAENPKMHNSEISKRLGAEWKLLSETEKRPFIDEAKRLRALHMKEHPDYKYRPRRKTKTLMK
# Sox2-HMG (His6 retained) F48A, sequence (P48431 other isoform, or with tags, fused parts or gaps F48A | F48A F48A): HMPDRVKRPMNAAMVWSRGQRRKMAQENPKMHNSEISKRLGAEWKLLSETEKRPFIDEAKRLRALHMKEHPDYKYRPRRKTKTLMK
# Sox2-HMG (His6 retained) W79A, sequence (P48431 other isoform, or with tags, fused parts or gaps W79A | W79A W79A): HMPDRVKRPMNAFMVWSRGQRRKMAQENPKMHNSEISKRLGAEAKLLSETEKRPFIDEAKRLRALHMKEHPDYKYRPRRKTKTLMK
# Sox2-HMG (His6 retained) R114A, sequence (P48431 other isoform, or with tags, fused parts or gaps R114A | R114A R114A): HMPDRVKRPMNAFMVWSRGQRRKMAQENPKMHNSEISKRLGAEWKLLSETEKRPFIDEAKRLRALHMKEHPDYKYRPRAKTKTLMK
# Sox2-HMG (His6 retained) R111A, sequence (P48431 other isoform, or with tags, fused parts or gaps R111A | R111A R111A): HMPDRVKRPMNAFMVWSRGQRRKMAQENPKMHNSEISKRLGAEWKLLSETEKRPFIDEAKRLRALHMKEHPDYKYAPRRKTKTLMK
# Sox2-HMG (His6 retained) K95A, sequence (P48431 other isoform, or with tags, fused parts or gaps K95A | K95A K95A): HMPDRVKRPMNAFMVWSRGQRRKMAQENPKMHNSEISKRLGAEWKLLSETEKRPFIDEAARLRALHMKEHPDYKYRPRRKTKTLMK
# Sox2-HMG (His6 retained) E84A, sequence (P48431 other isoform, or with tags, fused parts or gaps E84A | E84A E84A): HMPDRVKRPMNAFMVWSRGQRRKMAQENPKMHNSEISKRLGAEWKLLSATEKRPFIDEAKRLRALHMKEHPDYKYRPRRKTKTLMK
# Sox2-HMG (His6 retained) R96A, sequence (P48431 other isoform, or with tags, fused parts or gaps R96A | R96A R96A): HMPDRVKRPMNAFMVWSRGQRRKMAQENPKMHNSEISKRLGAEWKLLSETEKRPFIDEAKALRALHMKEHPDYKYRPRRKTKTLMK
# Sox2-HMG (His6 retained) H101A, sequence (P48431 other isoform, or with tags, fused parts or gaps H101A | H101A H101A): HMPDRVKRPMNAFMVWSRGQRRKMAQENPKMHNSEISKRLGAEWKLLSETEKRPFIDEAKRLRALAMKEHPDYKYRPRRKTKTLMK
# Sox2-HMG (His6 retained) N46A, sequence (P48431 other isoform, or with tags, fused parts or gaps N46A | N46A N46A): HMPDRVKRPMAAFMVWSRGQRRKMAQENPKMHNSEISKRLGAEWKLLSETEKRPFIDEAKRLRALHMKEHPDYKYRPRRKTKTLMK
# Sox2-HMG (His6 retained) E70A, sequence (P48431 other isoform, or with tags, fused parts or gaps E70A | E70A E70A): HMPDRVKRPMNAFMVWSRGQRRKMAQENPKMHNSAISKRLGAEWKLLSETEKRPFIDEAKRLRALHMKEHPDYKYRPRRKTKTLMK
# Sox2-HMG (His6 retained) R43A, sequence (P48431 other isoform, or with tags, fused parts or gaps R43A | R43A R43A): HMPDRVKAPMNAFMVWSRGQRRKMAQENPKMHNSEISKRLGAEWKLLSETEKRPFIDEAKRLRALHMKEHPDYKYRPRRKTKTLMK
# Sox2-HMG (His6 retained) P112A, sequence (P48431 other isoform, or with tags, fused parts or gaps P112A | P112A P112A): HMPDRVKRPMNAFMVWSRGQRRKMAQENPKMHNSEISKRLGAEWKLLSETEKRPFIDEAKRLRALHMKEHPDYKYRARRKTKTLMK
# Sox2-HMG (His6 retained) H105A, sequence (P48431 other isoform, or with tags, fused parts or gaps H105A | H105A H105A): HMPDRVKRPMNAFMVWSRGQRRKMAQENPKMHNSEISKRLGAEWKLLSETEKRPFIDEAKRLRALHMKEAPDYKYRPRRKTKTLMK
# Sox2-HMG (His6 retained) K115A, sequence (P48431 other isoform, or with tags, fused parts or gaps K115A | K115A K115A): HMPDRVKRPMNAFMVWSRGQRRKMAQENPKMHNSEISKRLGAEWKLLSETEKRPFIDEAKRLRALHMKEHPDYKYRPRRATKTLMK
# Sox2-HMG (His6 retained) R88A, sequence (P48431 other isoform, or with tags, fused parts or gaps R88A | R88A R88A): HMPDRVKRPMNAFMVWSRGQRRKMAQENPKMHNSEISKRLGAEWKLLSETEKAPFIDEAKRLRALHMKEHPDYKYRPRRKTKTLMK
# Sox2-HMG (His6 retained) K80A, sequence (P48431 other isoform, or with tags, fused parts or gaps K80A | K80A K80A): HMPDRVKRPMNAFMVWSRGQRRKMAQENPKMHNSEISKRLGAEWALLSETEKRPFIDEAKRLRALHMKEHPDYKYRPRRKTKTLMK
# Sox2-HMG (His6 retained) R56A, sequence (P48431 other isoform, or with tags, fused parts or gaps R56A | R56A R56A): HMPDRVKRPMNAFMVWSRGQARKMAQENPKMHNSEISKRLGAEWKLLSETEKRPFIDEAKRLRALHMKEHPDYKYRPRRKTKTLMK
# Sox2-HMG (His6 retained) E104A, sequence (P48431 other isoform, or with tags, fused parts or gaps E104A | E104A E104A): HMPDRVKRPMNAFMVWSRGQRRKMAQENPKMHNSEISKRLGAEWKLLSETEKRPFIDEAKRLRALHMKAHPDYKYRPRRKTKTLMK
sequence,measurement,setting,value
GGUCUUAAGGUGCGGGCGAAAGUCUGUACCUCUGGGACC,binding signal,[1],0.9 ± 0.5 Kd(mutant)/Kd(WT)
same,binding signal,[2],1 ± 0.6 Kd(mutant)/Kd(WT)
same,binding signal,[3],1 ± 0.5 Kd(mutant)/Kd(WT)
same,binding signal,[4],0.8 ± 0.4 Kd(mutant)/Kd(WT)
same,binding signal,[5],3.7 ± 1.7 Kd(mutant)/Kd(WT)
same,binding signal,[6],7.9 ± 2.7 Kd(mutant)/Kd(WT)
same,binding signal,[7],0.9 ± 0.5 Kd(mutant)/Kd(WT)
same,binding signal,[8],1.3 ± 0.2 Kd(mutant)/Kd(WT)
same,binding signal,[9],3.6 ± 1.4 Kd(mutant)/Kd(WT)
same,binding signal,[10],1.2 ± 0.4 Kd(mutant)/Kd(WT)
same,binding signal,[11],4.1 ± 1.4 Kd(mutant)/Kd(WT)
same,binding signal,[12],50 ± 19 Kd(mutant)/Kd(WT)
same,binding signal,[13],1.6 ± 0.8 Kd(mutant)/Kd(WT)
same,binding signal,[14],9.2 ± 2.3 Kd(mutant)/Kd(WT)
same,binding signal,[15],1.6 ± 0.5 Kd(mutant)/Kd(WT)
same,binding signal,[16],0.8 ± 0.3 Kd(mutant)/Kd(WT)
same,binding signal,[17],2.7 ± 0.3 Kd(mutant)/Kd(WT)
same,binding signal,[18],78 ± 13 Kd(mutant)/Kd(WT)
same,binding signal,[19],1.8 ± 0.6 Kd(mutant)/Kd(WT)
same,binding signal,[20],2.2 ± 1.2 Kd(mutant)/Kd(WT)
same,binding signal,[21],0.9 ± 0.5 Kd(mutant)/Kd(WT)
same,binding signal,[22],3.2 ± 1.2 Kd(mutant)/Kd(WT)
same,binding signal,[23],16 ± 2 Kd(mutant)/Kd(WT)
same,binding signal,[24],0.9 ± 0.5 Kd(mutant)/Kd(WT)
same,binding signal,[25],0.8 ± 0.5 Kd(mutant)/Kd(WT)
same,binding signal,[26],0.7 ± 0.2 Kd(mutant)/Kd(WT)
same,binding signal,[27],6.9 ± 0.2 Kd(mutant)/Kd(WT)
same,binding signal,[28],0.9 ± 0.6 Kd(mutant)/Kd(WT)
same,binding signal,[29],1.7 ± 0.6 Kd(mutant)/Kd(WT)
same,binding signal,[30],3.1 ± 1.3 Kd(mutant)/Kd(WT)
same,binding signal,[31],0.9 ± 0.3 Kd(mutant)/Kd(WT)
same,binding signal,[32],0.7 ± 0.4 Kd(mutant)/Kd(WT)
same,binding signal,[33],3 ± 0.3 Kd(mutant)/Kd(WT)
same,binding signal,[34],40 ± 15 Kd(mutant)/Kd(WT)
same,binding signal,[35],1.7 ± 0.6 Kd(mutant)/Kd(WT)
same,binding signal,[36],2.5 ± 1.1 Kd(mutant)/Kd(WT)
same,binding signal,[37],7.4 ± 2.5 Kd(mutant)/Kd(WT)
same,binding signal,[38],2.8 ± 0.6 Kd(mutant)/Kd(WT)
same,binding signal,[39],1.3 ± 0.5 Kd(mutant)/Kd(WT)
same,binding signal,[40],5.5 ± 1.9 Kd(mutant)/Kd(WT)
same,binding signal,[41],1 ± 0.1 Kd(mutant)/Kd(WT)
same,binding signal,[42],1.8 ± 0.8 Kd(mutant)/Kd(WT)
same,binding signal,[43],3.5 ± 1.1 Kd(mutant)/Kd(WT)
same,binding signal,[44],2.6 ± 0.7 Kd(mutant)/Kd(WT)
same,binding signal,[45],2.2 ± 0.9 Kd(mutant)/Kd(WT)
same,binding signal,[46],2 ± 0.7 Kd(mutant)/Kd(WT)
same,binding signal,[47],1.3 ± 0.5 Kd(mutant)/Kd(WT)
same,binding signal,[48],2 ± 1 Kd(mutant)/Kd(WT)

# — paper PMC7156710, “The Sox2 transcription factor binds RNA”
